Laboratory results as given in PubChem BioAssay.
Unmarked numbers belong to inactive results. Calls of active or inactive are those of the source.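 The calls were made as follows: active = inhibition of the reporter signal at or above 50%; inactive = inhibition below 50%.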

Assay: TLR3 IRF3 reporter activation blockers – cell-based, poly I:C stimulus, luciferase, 10K MLSCN set, primary screen (AID 602277)
Conditions: HEK293-TLR3 RL24 IRF3 luciferase reporter, at 10 µM, hits give high values
For `CCCC(=O)Nc1cc(-c2nnc(OC)c3ccccc23)ccc1N1CCOCC1`, the inhibition was 27.2%.
For `CCOc1ccccc1-n1c(SCC(=O)NCc2ccco2)nnc1-c1ccncc1`, the inhibition was 21.5%.
With `CC(C)c1ccc(C(O)c2cnc(C(C)C)n2C)cc1` (centres undefined) the inhibition was -5.66%.
In the case of `Cc1cccc(N2CCN(Cc3c(C)n(C)n(-c4ccccc4)c3=O)CC2)c1C`, the inhibition is reported as 18.5%.
`Cc1ccc2c(c1)sc1ncc(NC(=O)c3ccccc3)c(=O)n12` gave an inhibition of -38.4%.
`COc1ccc(CCNc2oc(-c3ccccc3OC)nc2C#N)cc1` gave an inhibition of 12.4%.
Molecule `N#CCCN(Cc1cccnc1)C(=O)Nc1ccc(Cl)c(Cl)c1` has an inhibition of 29.1%.
`CC(=O)N1CCc2cc(S(=O)(=O)CCC(=O)Nc3cccc(F)c3)ccc21` gave an inhibition of 19.1%.
Molecule `CC(=O)NCc1cccc(CNC(C)=O)n1` has an inhibition of 14.4%.
`CCOc1ccccc1-n1nnnc1SCC(=O)Nc1cc2oc3ccccc3c2cc1OC` showed an inhibition of 15.7%.
`CC(=O)Nc1ccccc1OCc1nnc(-c2cccs2)o1` showed an inhibition of -28.6%.
In the case of `O=C1c2ccccc2C(Nc2ccc(F)cc2F)N1CCN1CCOCC1` (centres undefined), the inhibition is reported as 38.8%.
In the case of `CNc1ccc(C(O)(C(F)(F)F)C(F)(F)F)cc1C(O)(C(F)(F)F)C(F)(F)F`, the inhibition is reported as 18.9%.
For `Cc1nnc(SC(=O)N2c3ccccc3Sc3ccccc32)s1`, the inhibition was 65.9% (active).
`C=CCn1c(=O)c2ccccc2n2c(SC(C)C(=O)Nc3nc(-c4ccccc4)cs3)nnc12` (centres undefined) gave an inhibition of 34.2%.
`CC(=O)Nc1cc(NC(C)=O)cc(C(=O)OCC(=O)N2CC(C)OC(C)C2)c1` (centres undefined) showed an inhibition of 8.11%.
In the case of `COc1ccc(C2CC(c3ccc(C)cc3)Nc3ncnn32)cc1` (centres undefined), the inhibition is reported as 16.4%.
Work on `O=C(Nc1ccc2c(c1)OCCO2)NC1CCCCC1` yielded an inhibition of -68.9%.
`CCc1cccc(NC(=O)Cn2cc3c(n2)CCCC3)c1` gave an inhibition of 26.6%.
`N#Cc1cnn(Cc2ccc(Cl)cc2)c1N` gave an inhibition of 25.7%.
`O=C(NCCCNC1CCCCC1)c1ccc(/C=N/O)nc1` gave an inhibition of 23%.
Molecule `CCCCOc1ccc(-c2ncc(C(=O)OCC)c(N)n2)cc1` has an inhibition of -34.4%.
In the case of `CCOP(=O)(c1ccc(N(C)C)cc1)C(O)c1c(Cl)cccc1Cl` (centres undefined), the inhibition is reported as 19.2%.
In the case of `Cc1c(NC(=O)c2nn(C)c(=O)c3ccccc23)c(=O)n(-c2ccccc2)n1C`, the inhibition is reported as -0.356%.
